Experimental data reported in PubChem BioAssay.
Where “and” joins values, the source holds several entries; their conditions need not be identical. Equal values may be shown once. Records with an inconclusive call do not appear. Calls of active or inactive are those of the source.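 The calls were made as follows, unless noted: active = normalized viability below 100% at a tested concentration; inactive = the rest.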

Experiments:
[1] = viability loss in pontine glioma line – cell-based, SU-DIPG-XVII, MIPE5.0, CellTiter-Glo, qHTS, dose response (AID 1347060; cut-off not given, nearly all actives have AC50 up to about 26 µM;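 as to AC50: cells exposed to compound for 48 hours before viability readout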); conditions: CellTiter-Glo ATP luminescence
[2] = viability loss in pontine glioma line – cell-based, SU-DIPG-XIII, MIPE4.0, CellTiter-Glo, qHTS, dose response (AID 1347061; cut-off not given, nearly all actives have AC50 up to about 37 µM;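 also: cells exposed to compound for 48 hours before readout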); conditions: CellTiter-Glo ATP luminescence
[3] = viability loss in pontine glioma line – cell-based, JHH-DIPG-1, MIPE4.0, CellTiter-Glo, qHTS, dose response (AID 1347062; cut-off not given, nearly all actives have AC50 up to about 27 µM;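 as to AC50: cells exposed to compound for two days before readout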); conditions: JHH-DIPG-1 viability, CellTiter-Glo ATP luminescence
[4] = viability loss in pontine glioma line – cell-based, SU-DIPG-IV, MIPE4.0, CellTiter-Glo, qHTS, dose response (AID 1347063; cut-off not given, nearly all actives have AC50 up to about 30 µM;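 also: compound exposure lasted 48 hours before the viability readout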); conditions: CellTiter-Glo ATP luminescence
[5] = viability loss in pontine glioma line – cell-based, SU-DIPG-XIII, MIPE5.0, CellTiter-Glo, qHTS, dose response (AID 1347064; cut-off not given, nearly all actives have AC50 up to about 23 µM;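 as to AC50: cells exposed to compound for 48 hours before the viability read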); conditions: CellTiter-Glo ATP luminescence
[6] = growth inhibition of DIPG cells – cell-based, MIPE4.0 library, CellTiter-Glo luminescence, qHTS (AID 1347066; cut-off not given, nearly all actives have AC50 up to about 30 µM;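 also: cells exposed to compound for 48 hours before readout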); conditions: SU-DIPG-VI viability, CellTiter-Glo ATP luminescence
[7] = JHH-DIPG-1 glioma cell viability, MIPE5.0 library, CellTiter-Glo luminescence, qHTS (AID 1347067; cut-off not given, nearly all actives have AC50 up to about 26 µM;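 also: cells exposed to compound for 48 hours before readout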); conditions: JHH-DIPG-1 glioma viability, CellTiter-Glo ATP luminescence
[8] = viability loss in pontine glioma line – cell-based, SU-DIPG-XXV, MIPE5.0, CellTiter-Glo, qHTS, dose response (AID 1347065; cut-off not given, nearly all actives have AC50 up to about 26 µM;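 also: cells exposed to compound for 48 hours before ATP readout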); conditions: CellTiter-Glo ATP luminescence
[9] = compounds altering HSF1 focus formation in cells – imaging, Selleck Cancer Library (AID 1347162; in the data active = plate-normalised HSF1 focus index below about 0.46); conditions: human cells, HSF1 nuclear foci imaging, at 10 µM; SSMD: measured here: HSF1 foci SSMD mean; cell count: measured here: cell number; plate-normalised HSF1 focus index: stronger effect = lower value
[10] = growth inhibition of DIPG cells – cell-based, MIPE5.0 library, qHTS (AID 1347068; cut-off not given, nearly all actives have IC50 up to about 30 µM;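 as to IC50: cells exposed to compound for 48 hours before viability readout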); conditions: SU-DIPG-XXV viability
[11] = viability loss with induced miR-34 in A549 – imaging, A549 dox-inducible miR-34, nuclei and caspase counts, primary screen (AID 1347080;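 active = compounds whose cell count with miR-34 switched on is under 0.7 times the count with it off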); conditions: A549 miR-34 inducible, Hoechst nuclei count, 48 h
[12] = MELAS cybrid and Rieske KO viability enhancers – cell-based, MELAS cybrids, Rieske KO mouse fibroblasts, CellTiter-Glo, primary screen (AID 1508586;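 active = mean z-score across replicates of 1.96 or higher in either the MELAS or the Rieske mutant cell line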;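 also: z relative to plate mean and SD of compound and empty wells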); conditions: low glucose
[13] = drug combination growth inhibition, ovarian cancer – cell-based, oncology-focused library, rucaparib conditional, profiling panel (AID 1508598); conditions: patient-derived ovarian cancer cells, CellTiter-Glo viability, 144 h, stronger effect = lower value
[14] = stronger effect = lower value, cell number ratio, induced over uninduced
[15] = measured here: relative caspase fold change +Dox/-Dox
[16] = measured here: total cells with miR-34 induction, stronger effect = lower value
[17] = measured here: total cells without miR-34 induction
[18] = MELAS cybrid survival, CellTiter-Glo 48 h, stronger effect = higher value
[19] = Rieske KO mouse fibroblast survival, CellTiter-Glo 72 h

Cc1cncc2cccc(S(=O)(=O)N3CCCN(C(=O)CN)C[C@@H]3C)c12
inactive: outcome [1] | outcome [2] | outcome [3] | outcome [5] | outcome [6] | outcome [7]
active: AC50 [4] 0.372 µM

Cn1c(=O)n(-c2ccc(C(C)(C)C#N)cc2)c2c3cc(-c4cnc5ccccc5c4)ccc3ncc21
active: AC50 [1] 0.481 µM | AC50 [2] 2.64 µM | AC50 [3] 4.18 µM | AC50 [4] 0.0235 µM | AC50 [5] 0.855 µM | AC50 [8] 0.135 µM | AC50 [7] 0.855 µM
7130: cell count [9]
-0.518: SSMD [9]
inactive: plate-normalised HSF1 focus index [9] 0.984

Nc1cccc2c1CN([C@H]1CCC(=O)NC1=O)C2=O
inactive: outcome [1] | outcome [2] | outcome [3] | outcome [4] | outcome [5] | outcome [7] | outcome [10]

COc1ccc(CCN2CCN(CCCc3ccccc3)CC2)cc1OC
6890: cell count [9]
3.93: SSMD [9]
inactive: outcome [1] | outcome [2] | outcome [3] | outcome [4] | outcome [5] | outcome [6] | outcome [7] | outcome [10] | plate-normalised HSF1 focus index [9] 1.24

NC(=O)c1cnc(-c2ccc(C3(N)CCC3)cc2)c(-c2ccccc2)c1
inactive: outcome [1] | outcome [2] | outcome [3] | outcome [4] | outcome [5] | outcome [10]

CC(C)Oc1cc(Nc2nc(N[C@@H](C)c3ccc(F)cn3)ncc2Cl)[nH]n1
-0.66: SSMD [9]
inactive: plate-normalised HSF1 focus index [9] 0.979
active: AC50 [1] 1.05 µM | AC50 [2] 11.8 µM | AC50 [3] 10.5 µM | AC50 [4] 6.62 µM | AC50 [5] 1.18 µM | AC50 [8] 0.742 µM | AC50 [7] 5.9 µM
6860: cell count [9]

CO[C@H]1/C=C/O[C@@]2(C)Oc3c(C)c(O)c4c(O)c(c(/C=N/N5CCN(C)CC5)c(O)c4c3C2=O)NC(=O)/C(C)=C\C=C\[C@H](C)[C@H](O)[C@@H](C)[C@@H](O)[C@@H](C)[C@H](OC(C)=O)[C@@H]1C
10800 and 11100: cell count [11, 17]
inactive: outcome [1] | outcome [2] | outcome [3] | outcome [4] | outcome [7] | fold change [11, 14] 0.839 and 0.889 | z-score [12, 18] 1.76 and 0.859
9030 and 9880: cell count [11, 16]
-0.112 and -0.159: z-score [12, 19]
active: AC50 [5] 20.9 µM
1.31 and 1.13: fold change [11, 15]

O=C(CCN1CCN(C(=O)OCc2cc(Cl)cc(Cl)c2)CC1)c1ccc2[nH]c(=O)oc2c1
active: AC50 [1] 20.9 µM | AC50 [5] 23.5 µM | AC50 [7] 16.6 µM
inactive: outcome [2] | outcome [3] | outcome [4] | outcome [6] | outcome [10]

C=Cc1c(C)c2cc3nc(cc4[nH]c(cc5nc(cc1[nH]2)C(C)=C5CCC(=O)O)c(CCC(=O)OC)c4C)[C@@]1(C)C3=CC=C(C(=O)OC)[C@H]1C(=O)OC
active: AC50 [1] 11.8 µM | AC50 [2] 0.743 µM | AC50 [3] 0.0662 µM | AC50 [4] 0.105 µM | AC50 [5] 9.34 µM | AC50 [6] 14.8 µM

C[Se]CCC(N)C(=O)O (stereo unspecified)
inactive: outcome [1] | outcome [2] | outcome [3] | outcome [4] | outcome [5] | outcome [6] | outcome [7] | outcome [10]

Clc1ccc2c(N3CCN(CCCN4CCN(c5ccnc6cc(Cl)ccc56)CC4)CC3)ccnc2c1
inactive: outcome [1] | outcome [2] | outcome [3] | outcome [4] | outcome [5] | outcome [6] | outcome [7] | outcome [10] | fold change [11, 14] 0.978
8600: cell count [11, 16]
8790: cell count [11, 17]
1.67: fold change [11, 15]

CC(C)c1cc(-c2n[nH]c(=O)n2-c2ccc3c(ccn3C)c2)c(O)cc1O
active: AC50 [1] 0.0372 µM | AC50 [2] 0.132 µM | AC50 [3] 0.0662 µM | AC50 [4] 0.059 µM | AC50 [5] 0.0417 µM | AC50 [8] 0.0372 µM | IC50 [10] 0.0833 µM | z-score [12, 18] 3.03 | viability ([13]; at 0.00122 µM, OCI-C5x cells, without rucaparib) 98.2% | viability ([13]; at 0.00488 µM, OCI-C5x cells, with rucaparib 10 µM, 100% = cells with rucaparib alone) 96.9% | viability ([13]; at 0.0195 µM, OCI-P5x cells, with rucaparib 20 µM, 100% = cells with rucaparib alone) 85.2% | viability ([13]; at 0.0781 µM, OCI-C5x cells, with rucaparib 10 µM, 100% = cells with rucaparib alone) 44.1% | viability ([13]; at 0.0781 µM, OCI-C5x cells, without rucaparib) 14.7% | viability ([13]; at 0.0781 µM, OCI-P5x cells, with rucaparib 20 µM, 100% = cells with rucaparib alone) 18.8% | viability ([13]; at 0.0781 µM, OCI-P5x cells, without rucaparib) 10.9% | viability ([13]; at 0.313 µM, OCI-C5x cells, with rucaparib 10 µM, 100% = cells with rucaparib alone) 11.6% | viability ([13]; at 0.313 µM, OCI-C5x cells, without rucaparib) 6.96% | viability ([13]; at 0.313 µM, OCI-P5x cells, with rucaparib 20 µM, 100% = cells with rucaparib alone) 6.88% | viability ([13]; at 0.313 µM, OCI-P5x cells, without rucaparib) 5.54% | viability ([13]; at 1.25 µM, OCI-C5x cells, with rucaparib 10 µM, 100% = cells with rucaparib alone) 10% | viability ([13]; at 1.25 µM, OCI-C5x cells, without rucaparib) 6.57% | viability ([13]; at 1.25 µM, OCI-P5x cells, with rucaparib 20 µM, 100% = cells with rucaparib alone) 5.29% | viability ([13]; at 1.25 µM, OCI-P5x cells, without rucaparib) 4.83% | viability ([13]; at 5 µM, OCI-C5x cells, with rucaparib 10 µM, 100% = cells with rucaparib alone) 8.35% | viability ([13]; at 5 µM, OCI-C5x cells, without rucaparib) 6.47% | viability ([13]; at 5 µM, OCI-P5x cells, with rucaparib 20 µM, 100% = cells with rucaparib alone) 6.04% | viability ([13]; at 5 µM, OCI-P5x cells, without rucaparib) 5.33%
inactive: fold change [11, 14] 1.03 | viability ([13]; at 0.000305 µM, OCI-C5x cells, with rucaparib 10 µM, 100% = cells with rucaparib alone) 102% | viability ([13]; at 0.000305 µM, OCI-C5x cells, without rucaparib) 108% | viability ([13]; at 0.000305 µM, OCI-P5x cells, with rucaparib 20 µM, 100% = cells with rucaparib alone) 116% | viability ([13]; at 0.000305 µM, OCI-P5x cells, without rucaparib) 121% | viability ([13]; at 0.00122 µM, OCI-C5x cells, with rucaparib 10 µM, 100% = cells with rucaparib alone) 100% | viability ([13]; at 0.00122 µM, OCI-P5x cells, with rucaparib 20 µM, 100% = cells with rucaparib alone) 124% | viability ([13]; at 0.00122 µM, OCI-P5x cells, without rucaparib) 119% | viability ([13]; at 0.00488 µM, OCI-C5x cells, without rucaparib) 110% | viability ([13]; at 0.00488 µM, OCI-P5x cells, with rucaparib 20 µM, 100% = cells with rucaparib alone) 126% | viability ([13]; at 0.00488 µM, OCI-P5x cells, without rucaparib) 124% | viability ([13]; at 0.0195 µM, OCI-C5x cells, with rucaparib 10 µM, 100% = cells with rucaparib alone) 117% | viability ([13]; at 0.0195 µM, OCI-C5x cells, without rucaparib) 117% | viability ([13]; at 0.0195 µM, OCI-P5x cells, without rucaparib) 104%
0.0782: z-score [12, 19]
1450: cell count [11, 16]
1400: cell count [11, 17]
0.773: fold change [11, 15]

CC(C)(C)c1[nH]cnc1/C=c1\[nH]c(=O)/c(=C/c2ccccc2)[nH]c1=O
7220: cell count [9]
inactive: plate-normalised HSF1 focus index [9] 1.17
2.69: SSMD [9]
active: AC50 [1] 0.0372 µM | AC50 [2] 42.9 µM | AC50 [3] 0.34 µM | AC50 [4] 42.9 µM | AC50 [5] 0.166 µM | AC50 [8] 0.0468 µM | AC50 [7] 0.0525 µM

CS(=O)(=O)c1ccc(-c2cnc(N)c(C(=O)Nc3ccccc3)n2)cc1
4300: cell count [11, 16]
0.758: z-score [12, 19]
0.481: fold change [11, 15]
4270: cell count [11, 17]
inactive: outcome [1] | outcome [2] | outcome [3] | outcome [4] | outcome [5] | outcome [6] | outcome [7] | outcome [10] | fold change [11, 14] 1.01 | z-score [12, 18] -0.286
